# According to ChEMBL document CHEMBL3988442, “University of Dundee, Small-Polar-MMV Screening Library” (2021):
# For part of these data: Entries with a potency or affinity are not part of this list.
# Key:
# Parameters in all cases: scale not given: direction of the effect not stated beside the values
# [1] = biological target: Protein translocase subunit SecA (Escherichia coli (strain K12)) (UniProt P10408); experiment: Assay to Identify E. coli SecA ATPase Inhibitors; assay type: functional; conditions: 30 µM
# Protein translocase subunit SecA (Escherichia coli (strain K12)), sequence (P10408 whole entry): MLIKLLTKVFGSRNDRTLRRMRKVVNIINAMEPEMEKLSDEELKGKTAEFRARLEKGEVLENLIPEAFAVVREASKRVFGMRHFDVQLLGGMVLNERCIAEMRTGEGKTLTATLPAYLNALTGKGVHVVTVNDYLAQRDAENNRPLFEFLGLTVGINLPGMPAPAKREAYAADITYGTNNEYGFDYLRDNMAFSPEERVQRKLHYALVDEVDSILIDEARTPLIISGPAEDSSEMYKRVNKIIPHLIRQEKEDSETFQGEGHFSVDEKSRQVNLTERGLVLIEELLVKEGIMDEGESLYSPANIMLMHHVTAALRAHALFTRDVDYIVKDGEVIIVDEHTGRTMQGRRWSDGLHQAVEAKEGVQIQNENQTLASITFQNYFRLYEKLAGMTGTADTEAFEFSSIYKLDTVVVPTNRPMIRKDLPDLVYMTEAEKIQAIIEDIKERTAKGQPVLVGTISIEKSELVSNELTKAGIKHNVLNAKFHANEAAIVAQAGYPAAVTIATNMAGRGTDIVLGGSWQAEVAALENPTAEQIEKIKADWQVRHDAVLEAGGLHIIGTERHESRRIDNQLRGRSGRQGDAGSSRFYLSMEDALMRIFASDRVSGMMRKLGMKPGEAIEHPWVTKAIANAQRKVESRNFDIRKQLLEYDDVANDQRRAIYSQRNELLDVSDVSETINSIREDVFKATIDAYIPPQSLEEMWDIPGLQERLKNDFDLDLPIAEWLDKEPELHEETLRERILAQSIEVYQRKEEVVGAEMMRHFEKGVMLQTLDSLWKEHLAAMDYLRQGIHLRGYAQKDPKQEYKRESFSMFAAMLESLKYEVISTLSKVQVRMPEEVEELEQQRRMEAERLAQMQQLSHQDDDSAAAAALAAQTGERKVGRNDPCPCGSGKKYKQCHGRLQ
# [2] = biological target: T1, Ubiquitin-activating enzyme e1, putative (Leishmania donovani (strain BPK282A1)) (UniProt E9BSI1); experiment: Leishmania donovani Ubiquitin Activating Enzyme (LdE1); assay type: functional; conditions: 30 µM
# T1 sequence (whole entry): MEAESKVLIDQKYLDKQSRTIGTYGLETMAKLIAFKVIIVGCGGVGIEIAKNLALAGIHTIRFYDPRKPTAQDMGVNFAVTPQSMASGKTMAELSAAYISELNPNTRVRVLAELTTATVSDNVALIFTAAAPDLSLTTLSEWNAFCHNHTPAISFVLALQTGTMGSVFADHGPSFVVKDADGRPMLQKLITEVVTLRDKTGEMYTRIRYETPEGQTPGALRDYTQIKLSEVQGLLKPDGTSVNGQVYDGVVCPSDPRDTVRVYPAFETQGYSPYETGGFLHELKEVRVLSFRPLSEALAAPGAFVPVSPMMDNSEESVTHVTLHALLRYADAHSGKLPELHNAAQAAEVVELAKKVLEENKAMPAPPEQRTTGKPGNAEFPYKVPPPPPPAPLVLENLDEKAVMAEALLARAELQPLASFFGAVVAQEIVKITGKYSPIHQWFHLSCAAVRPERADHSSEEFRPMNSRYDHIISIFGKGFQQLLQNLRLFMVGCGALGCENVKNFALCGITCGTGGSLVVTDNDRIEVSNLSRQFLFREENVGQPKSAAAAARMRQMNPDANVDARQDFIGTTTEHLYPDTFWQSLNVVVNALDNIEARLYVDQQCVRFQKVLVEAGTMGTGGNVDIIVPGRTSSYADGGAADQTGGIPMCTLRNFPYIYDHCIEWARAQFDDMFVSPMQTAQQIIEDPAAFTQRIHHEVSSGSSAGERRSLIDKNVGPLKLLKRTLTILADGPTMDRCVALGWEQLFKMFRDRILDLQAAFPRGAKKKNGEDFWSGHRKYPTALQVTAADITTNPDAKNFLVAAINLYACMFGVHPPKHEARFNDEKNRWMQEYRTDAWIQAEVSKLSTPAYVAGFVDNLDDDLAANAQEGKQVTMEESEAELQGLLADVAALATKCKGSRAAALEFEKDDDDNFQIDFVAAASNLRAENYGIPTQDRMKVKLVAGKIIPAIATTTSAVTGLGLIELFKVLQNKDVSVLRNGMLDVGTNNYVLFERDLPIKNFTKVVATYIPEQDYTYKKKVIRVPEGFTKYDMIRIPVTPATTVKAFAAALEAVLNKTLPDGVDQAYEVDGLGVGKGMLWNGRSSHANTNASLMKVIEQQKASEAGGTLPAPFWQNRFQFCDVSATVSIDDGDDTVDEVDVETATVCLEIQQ
# [3] = biological target: Sialic acid-binding Ig-like lectin 9 (Homo sapiens) (UniProt Q9Y336); experiment: Hs-Siglec9 ALPHAscreen SOP 20170721; conditions: 10 µM
# Sialic acid-binding Ig-like lectin 9 (Homo sapiens), sequence (Q9Y336 whole entry): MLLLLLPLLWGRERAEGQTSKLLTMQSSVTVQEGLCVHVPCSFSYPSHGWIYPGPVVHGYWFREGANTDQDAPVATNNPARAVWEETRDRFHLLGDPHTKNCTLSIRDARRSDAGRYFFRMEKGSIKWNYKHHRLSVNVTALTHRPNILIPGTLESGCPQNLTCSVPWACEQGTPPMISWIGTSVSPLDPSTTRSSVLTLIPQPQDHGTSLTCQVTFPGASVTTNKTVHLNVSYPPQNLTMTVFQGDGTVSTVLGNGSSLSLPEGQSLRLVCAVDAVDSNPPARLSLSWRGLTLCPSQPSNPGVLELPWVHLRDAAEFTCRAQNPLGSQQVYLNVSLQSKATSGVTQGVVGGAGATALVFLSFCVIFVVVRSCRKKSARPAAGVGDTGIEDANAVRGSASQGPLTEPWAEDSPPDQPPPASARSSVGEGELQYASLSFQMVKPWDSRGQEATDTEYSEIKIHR
# Trypanosoma cruzi = experiment: Trypanosoma cruzi phosphomannomutase and mannose-1-phosphate guanylyltransferase assay; assay type: functional; conditions: 10 µM
# [4] = biological target: T2, Arginase-2, mitochondrial (Homo sapiens) (UniProt P78540); experiment: in vitro enzyme assay to detect the production of urea directly proportional to the activity of Arginase II; assay type: functional; conditions: 33.3 µM; also: in the data most compounds retested in dose-response had high values
# T2 sequence (whole entry): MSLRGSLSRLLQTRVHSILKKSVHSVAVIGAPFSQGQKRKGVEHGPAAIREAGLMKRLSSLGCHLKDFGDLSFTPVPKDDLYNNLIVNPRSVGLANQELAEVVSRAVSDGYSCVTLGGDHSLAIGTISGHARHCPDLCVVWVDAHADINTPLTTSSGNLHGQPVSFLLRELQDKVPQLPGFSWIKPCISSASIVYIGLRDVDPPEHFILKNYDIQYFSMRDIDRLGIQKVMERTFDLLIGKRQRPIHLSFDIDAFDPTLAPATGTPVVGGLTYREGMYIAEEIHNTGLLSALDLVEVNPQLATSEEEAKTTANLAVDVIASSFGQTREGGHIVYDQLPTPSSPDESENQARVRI
# [5] = biological target: T3, Proteasome subunit beta (Trypanosoma cruzi) (UniProt O96673); experiment: Trypanosoma cruzi proteasome chymotrypsin-like activity (TcProtChymo) assay.; also: in the data most compounds retested in dose-response had high values; assay type: functional; conditions: 9.37 µM
# T3 sequence (whole entry): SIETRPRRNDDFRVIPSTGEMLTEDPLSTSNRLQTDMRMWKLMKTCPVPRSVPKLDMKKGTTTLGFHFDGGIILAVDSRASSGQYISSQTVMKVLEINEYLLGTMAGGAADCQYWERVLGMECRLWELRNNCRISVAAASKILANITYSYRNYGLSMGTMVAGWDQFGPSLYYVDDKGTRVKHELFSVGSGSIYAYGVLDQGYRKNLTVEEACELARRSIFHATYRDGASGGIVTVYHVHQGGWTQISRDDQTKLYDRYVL
# Homo sapiens = species on record: Homo sapiens; experiment: To identify inhibition of the IFN signalling (Jak-Stat) pathway via expression of an eGFP reporter gene under the control of an IFN-stimulated response element (ISRE) containing MxA promoter.; assay type: functional; conditions: 30 µM
# [6] = biological target: T4, Tyrosyl-tRNA synthetase, putative (Trypanosoma cruzi (strain CL Brener)) (UniProt Q4DSP6); experiment: Trypanosoma cruzi tyrosyl tRNA synthetase (TcYRS) _High Tyrosine SOP; assay type: functional; conditions: 30 µM; also: in the data most compounds retested in dose-response had high values
# T4 sequence (whole entry): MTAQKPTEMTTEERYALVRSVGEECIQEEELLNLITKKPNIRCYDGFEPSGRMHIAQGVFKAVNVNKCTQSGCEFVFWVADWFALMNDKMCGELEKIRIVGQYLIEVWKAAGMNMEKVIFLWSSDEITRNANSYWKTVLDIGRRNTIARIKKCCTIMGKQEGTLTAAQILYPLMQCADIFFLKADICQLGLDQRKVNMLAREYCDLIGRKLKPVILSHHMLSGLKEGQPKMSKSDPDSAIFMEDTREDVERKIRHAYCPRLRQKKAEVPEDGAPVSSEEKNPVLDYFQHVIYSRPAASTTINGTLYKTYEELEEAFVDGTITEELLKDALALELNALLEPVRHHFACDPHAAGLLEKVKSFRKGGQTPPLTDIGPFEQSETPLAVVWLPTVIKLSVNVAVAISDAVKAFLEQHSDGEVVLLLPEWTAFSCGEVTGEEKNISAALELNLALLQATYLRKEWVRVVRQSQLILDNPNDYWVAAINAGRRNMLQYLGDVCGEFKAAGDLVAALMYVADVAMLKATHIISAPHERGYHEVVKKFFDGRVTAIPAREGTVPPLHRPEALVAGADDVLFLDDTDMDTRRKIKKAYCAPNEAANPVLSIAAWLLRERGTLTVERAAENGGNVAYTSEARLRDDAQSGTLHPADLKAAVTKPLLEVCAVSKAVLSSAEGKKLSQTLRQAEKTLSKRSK
# [7] = biological target: T4, Tyrosyl-tRNA synthetase, putative (Trypanosoma cruzi (strain CL Brener)); experiment: Trypanosoma cruzi tyrosyl tRNA synthetase (TcYRS) SOP; assay type: functional; conditions: 30 µM
# [8] = biological target: Chromo domain-containing protein 1 (Saccharomyces cerevisiae (strain ATCC 204508 / S288c) (Baker's yeast)) (UniProt P32657); experiment: ScCHD-1 Enzyme Inhibition Assay; assay type: functional; conditions: 30 µM; also: in the data most compounds retested in dose-response had high values
# Chromo domain-containing protein 1 (Saccharomyces cerevisiae (strain ATCC 204508 / S288c) (Baker's yeast)), sequence (P32657 whole entry, the tested form may be a part): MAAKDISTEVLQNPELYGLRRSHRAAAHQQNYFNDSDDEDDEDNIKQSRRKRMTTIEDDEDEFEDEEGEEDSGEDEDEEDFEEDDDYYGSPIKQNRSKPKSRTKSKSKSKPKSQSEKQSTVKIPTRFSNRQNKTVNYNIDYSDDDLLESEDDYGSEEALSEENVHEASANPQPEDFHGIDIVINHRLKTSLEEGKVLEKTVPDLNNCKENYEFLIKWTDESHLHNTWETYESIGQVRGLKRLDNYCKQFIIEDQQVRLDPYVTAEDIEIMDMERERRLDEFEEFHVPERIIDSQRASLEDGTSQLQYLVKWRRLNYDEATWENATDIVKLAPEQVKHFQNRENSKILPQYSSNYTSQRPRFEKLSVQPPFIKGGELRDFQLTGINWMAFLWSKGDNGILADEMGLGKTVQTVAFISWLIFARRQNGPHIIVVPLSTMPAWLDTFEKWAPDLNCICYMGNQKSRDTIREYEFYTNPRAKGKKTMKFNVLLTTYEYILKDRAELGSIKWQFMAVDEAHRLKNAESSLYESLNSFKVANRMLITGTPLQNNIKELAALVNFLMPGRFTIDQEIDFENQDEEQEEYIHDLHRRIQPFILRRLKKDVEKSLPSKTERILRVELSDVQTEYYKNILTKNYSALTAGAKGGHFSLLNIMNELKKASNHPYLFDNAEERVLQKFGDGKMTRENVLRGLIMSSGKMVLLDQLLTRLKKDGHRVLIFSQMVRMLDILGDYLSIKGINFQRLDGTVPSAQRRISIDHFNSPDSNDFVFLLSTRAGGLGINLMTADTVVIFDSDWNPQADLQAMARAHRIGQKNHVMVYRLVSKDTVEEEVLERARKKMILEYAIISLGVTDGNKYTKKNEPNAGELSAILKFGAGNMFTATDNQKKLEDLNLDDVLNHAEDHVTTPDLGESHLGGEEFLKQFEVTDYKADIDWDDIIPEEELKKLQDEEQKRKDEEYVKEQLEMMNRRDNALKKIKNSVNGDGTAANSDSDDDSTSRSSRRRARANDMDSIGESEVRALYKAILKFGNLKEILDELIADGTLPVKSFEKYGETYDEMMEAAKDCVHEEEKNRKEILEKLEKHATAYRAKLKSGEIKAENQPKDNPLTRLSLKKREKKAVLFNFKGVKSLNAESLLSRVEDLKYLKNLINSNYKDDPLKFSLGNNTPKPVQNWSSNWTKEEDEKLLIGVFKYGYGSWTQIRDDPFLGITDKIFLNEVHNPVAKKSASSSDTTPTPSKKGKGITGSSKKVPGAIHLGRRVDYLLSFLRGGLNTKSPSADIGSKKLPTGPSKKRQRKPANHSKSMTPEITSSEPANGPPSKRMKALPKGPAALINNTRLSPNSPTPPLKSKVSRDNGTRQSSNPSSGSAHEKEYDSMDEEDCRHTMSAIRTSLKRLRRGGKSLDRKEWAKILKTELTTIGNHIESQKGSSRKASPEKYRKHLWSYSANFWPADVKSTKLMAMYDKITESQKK
SMILES,Percent Effect [1] [%],Percent Effect [2] [%],Percent Effect [3] [%],Percent Effect (Trypanosoma cruzi) [%],Percent Effect [4] [%],Percent Effect [5] [%],Percent Effect (Homo sapiens) [%],Percent Effect [6] [%],Percent Effect [7] [%],Percent Effect [8] [%]
CC(NC(=O)N1CCC(OCc2ccccc2)CC1)c1nncn1C (stereo not given),-3.83,5.33,-0.332,7.63,1.33,14.8,15.6,2.63,12.8,-8.27
CN(CCNC(=O)c1scnc1Cl)c1ccccc1,-1.49,10.7,-1.26,-8.23,3.99,19.9,20,1.58,10.3,-6.98
Cc1nn(C)c(N(C)C)c1CNCc1ccc(OCC(N)=O)cc1,-3.65,8,0.758,-2.61,-1.33,13.2,-6,5.79,7.69,-13.9
Cc1nn2cccnc2c1C(=O)N1CCCC(Nc2ccccc2)C1 (stereo not given),-3.41,0,1,-0.803,7.54,-2.46,-3.46,5.79,5.13,8.56
CCNC(=O)N1CCN(C(=O)c2cc(Cl)cc3cccnc23)CC1,-1.06,0,3.31,-1.03,3.28,7.93,6.48,-0.478,-1.21,2.64
Cc1ccccc1S(=O)(=O)N1CCCCC1c1ccn[nH]1 (stereo not given),1.53,9.33,-8.62,-7.5,0.443,13.3,19.3,0,7.5,-21.7
CCc1nc(CN2CCCN(C(=O)c3cn[nH]c3CC)CC2)cs1,0.744,17.9,-17.5,-0.282,-6.97,10.2,-6.8,6.22,13.2,-6.17
COc1cccc(-c2noc(C3CCN(Cc4cn(C)nc4C)C3)n2)c1 (stereo not given),-3.83,14.7,3.58,5.72,-1.33,14.1,31.6,6.35,20,-24.7
O=C(NCc1cc[nH]n1)NCC(O)COc1cccc(F)c1 (stereo not given),-1.6,10.7,-6.96,-7.03,-7.98,8.74,12.9,-2.63,0,-6.87
CCn1nc2c(cc1=O)CN(Cc1nc(CCOC)no1)CC2,-2.71,5.13,-1.28,4.6,9.43,0.427,4.98,0.478,8.43,-3.33
OC(CNCCn1cccn1)c1ccc(F)c(F)c1 (stereo not given),1.48,16,-2.24,2.81,1.33,19.8,18.7,4.74,12.8,-8.38
CC(Cn1cccn1)NC(=O)NCc1cccnc1OC1CCCC1 (stereo not given),-2.7,8,-3.26,4.42,0.887,8.06,-10.3,0.526,10.3,-8.77
